Sm TGR block – qHTS Assay for the Inhibitors of Schistosoma Mansoni Peroxiredoxins | hit rate 3% among 360,000 | Schistosoma mansoni thioredoxin glutathione reductase (TGR), Q962Y6 | purified TGR, DTNB reduction, TNB absorbance 405 nm | Potency, µM (doses to about 114 µM), inactives show at the highest dose activity change, negative = inhibition, most hits filed as inhibitors; further: potency means the concentration at half of the fitted maximal effect; nearly all actives have a fitted effect of over 60% in size
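First, TGR (20 nM dispensed) and NADPH were mixed with compound. Second, a 15 min room-temperature incubation followed. Third, further NADPH and then DTNB were added to start the reaction. Finally, TNB absorbance was monitored kinetically.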
FMDV antiviral – High Throughput Screening for Foot and Mouth Disease Virus Antivirals; FMDV antiviral cell-based qHTS; Potency, µM (top dose mostly 57.9 µM), inactives show at the highest dose activity change, negative = inhibition, hits mostly inhibitors; hit rate 1.2% among 410,000; calls by dose curve; tested in HEK293T cells; further: read-out not given here; potency means the concentration at half of the fitted maximal effect; nearly all actives have a fitted effect of over 45% in size
VACV Venus inh – qHTS for Stage-Specific Inhibitors of Vaccinia Orthopoxvirus: Venus Reporter Primary qHTS; hit rate 0.46% among 330,000; Vaccinia virus Venus reporter expression, fluorescence; Potency, µM (doses to about 36.5 µM), inactives show top-dose activity change, negative = inhibition, hits mostly inhibitors; AID 720580, 2013; calls by dose curve; tested in A549 cells; further: potency means the concentration at half of the fitted maximal effect; nearly all actives have a fitted effect of over 30% in size
HCV inh – qHTS Assay for Inhibitors of Hepatitis C Virus (HCV). Potency, µM (titrated, usually from 41.8 µM), without a hit: at the top dose activity change, negative = inhibition, usual class: inhibitors. hit rate 3.4% among 340,000. Huh7.5.1 HCVcc-Cre infection, luciferase reporter, 44 h. AID 651820, 2012; further: potency means the concentration at half of the fitted maximal effect
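Cells seeded at 1,000/well and cultured 4 h, then compounds added followed by HCVcc-Cre virus (~0.5 moi). After 44 h further culture, luciferase substrate was added, plates held 15 min at room temperature, and luminescence read for 15 sec.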
VACV mCherry inh – qHTS for Stage-Specific Inhibitors of Vaccinia Orthopoxvirus: mCherry Reporter Primary qHTS; Vaccinia virus mCherry reporter infection, fluorescence; Potency, µM (doses to about 36.5 µM), inactives show at the highest dose activity change, negative = inhibition, hits mostly inhibitors; hit rate 0.63% among 310,000; AID 720579, 2013; calls by dose curve; tested in A549 cells; further: potency means the concentration at half of the fitted maximal effect; nearly all actives have a fitted effect of over 35% in size
HCMV antiviral – qHTS Assay for inhibitors of the human cytomegalovirus (HCMV) | activity change, negative = inhibition, % at 57.5 µM | HFF cells, HCMV-luciferase reporter, 72 h; hits give low values | hit rate 4.5% among 410,000; in the data active means activity change below about -60%; inconclusive means no clear call, values can overlap the other calls; inactive means above about -39%
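Two-dose cell screen: HFF monolayers treated with compounds and infected with luciferase-expressing HCMV at 1 PFU/cell, 72 h at 37C, then lysed for luciferase measurement.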
Starred values were filed as active, the others as inactive; i = inactive; ? = inconclusive; · = no result shown; [ ] = dose if it differs, or a comment. An excerpt weighted towards active compounds, which were near 9.3% of everything screened. Unless noted, the call rests on the fitted dose curve; in most records, active means well fitted curve in the direction sought with a large enough effect; inconclusive means small, poorly fitted or top-dose-only effect, or another doubt; inactive means no such curve, though single readings can be large; an effect the other way counts as inactive or inconclusive. On the % scale 0 is the no-effect control and ±100 the full control effect.

SMILES	Sm TGR block	FMDV antiviral	VACV Venus inh	HCV inh	VACV mCherry inh	HCMV antiviral
Cc1ccc(C(=O)O/N=C(\N)c2ccccn2)cc1	1%	3.2µM*	7%	13%	-1%	-69*
C#CCNC(=O)C1=C[C@@H](c2ccc3c(c2)OCO3)[C@H](CCCO)[C@@H](OCC)O1	45µM*	-7%	-9%	-5%	i	2
COc1ccc(N2CC(C(=O)N3CCN(S(=O)(=O)c4ccc(F)c(F)c4)CC3)CC2=O)c(OC)c1 (stereo unspecified)	·	-1%	-13%	-2%	-22%	8
Cc1c(N(C(=O)c2cnccn2)C2(C(=O)NC3CCCC3)CCCCC2)c(=O)n(-c2ccccc2)n1C	0%	6%	-5%	2%	i	23
Cc1ccc(C(=O)NS(=O)(=O)c2ccccc2)cc1	-1%[57.1 µM]	5%	-3%	3.2µM*	-7%	-8
COc1cccc(C(=O)Nc2nc3c(c(=O)[nH]2)CCCC3)c1	-3%	23%	-12%	-8%	-13%	32
O=C(O)CC1SC(=Nc2cccc(O)c2)NC1=O (stereo unspecified)	-2%	6%	5%	2%	-7%	-14
COc1cc(CNc2ccc(O)cc2)cc(Br)c1OCc1ccccc1F	-32%	?	-1%	0%	-2%	·
O=c1c2ccccc2nc(/C=C/c2cc(Br)ccc2O)n1CCO	·	?	·	14µM*	·	-98*
CN(C)c1ccc(/C=N/NC(=O)C(O)(c2ccccc2)c2ccccc2)o1	10µM*	-9%	·	-7%	·	-11
COc1ccc(NC(=O)c2ccc(-c3ccccc3Cl)o2)cc1	-13%	54%	-8%	-25%	-28%	28
O=C(C1=C[C@H](c2csc3ccccc23)C[C@H](OCc2ccc(CO)cc2)O1)N1CCN(Cc2ccc3c(c2)OCO3)CC1	-16%	?	?	8.9µM*	?	-25
CCN(CC)c1ccc(/C=N/NC(=O)Cc2nnc(NC(=O)Nc3ccccc3)s2)cc1	0%	-16%	-4%	-8%	?	-32
COc1ccc(/C(N)=N/OC(=O)C2CCC(=O)N2S(=O)(=O)c2ccc(C)cc2)cc1 (stereo unspecified)	1%	0%	-7%	0%	-9%	21
Cc1ccc(Oc2ccccc2NC(=O)CN2C(=O)NC3(CCCC3)C2=O)cc1	-8%	0%	·	11%	·	-106*
CCOC(=O)c1c(C)[nH]c(CCC(=O)NCCCN2CCN(c3cc(Cl)ccc3C)CC2)c1C	-11%	?	?	·	?	-97*
Cc1onc(-c2ccccc2)c1C(=O)Nc1ccc(Cl)c(S(=O)(=O)N2CCOCC2)c1	1%	?	·	-2%	·	-103*
CC1(NCc2ccc(Cl)cc2)COP(=O)(NCc2ccccc2)OC1 (stereo unspecified)	·	-7%	-19%	13%	i	-83*
CCC(C)[C@H]1CNC(=S)N1CCC12CC3CC(CC(C3)C1)C2 (stereo partly specified)	3%	13%	-19%	15%	-1%	-79*
Cc1cc(OCC(=O)Nc2ccc(S(=O)(=O)N3CCN(C)CC3)cc2)cc(C)c1Cl	-16%	-30%	-24%	11µM*	-30%	-15
COc1cc(NC(=O)COC(=O)CNS(=O)(=O)c2ccc(F)c(F)c2F)cc(OC)c1	-7%	-9%	-15%	42%	-17%	?
CCOc1ccc(S(=O)(=O)NCCC(=O)NCc2ccccn2)cc1	0%	18%	-11%	2%	-10%	-5
CCOC(=O)c1c(C)[nH]c(C)c1S(=O)(=O)NCC(=O)N1CCN(c2cc(Cl)ccc2C)CC1	1%	-23%	?	·	?	-21
CC1=Nc2ccccc2/C1=C/c1c(O)[nH]c(=O)[nH]c1=O	-20%	-14%	·	2%	·	4
COc1cc(C(C)=O)ccc1OCc1cc(C(=O)N(C)CCC2CCCCO2)no1 (stereo unspecified)	-5%	60%	·	10%	·	75
SMILES	Sm TGR block	FMDV antiviral	VACV Venus inh	HCV inh	VACV mCherry inh	HCMV antiviral
CCOC(=O)C1=C[C@@H](C2CCCCC2)N(S(=O)(=O)c2ccc([N+](=O)[O-])cc2)[C@H]1c1ccccc1	·	?	-1%	·	13%	-77*
CCc1nnc(NS(=O)(=O)c2ccc(NC(=S)NC(=O)c3ccccc3)cc2)s1	40µM*	20%	-16%	34%	i	-19
Cc1nc([N+](=O)[O-])c(NCCO)n1Cc1ccccc1	-2%	-17%	-10%	13%	i	-14
COc1ccccc1NC(=O)CSC1=NCCN1	12%	0%	-11%	?	i	?
CC(C)CNC(=O)C1(C)CCCCCN1Cc1ccccc1-c1ccccc1 (stereo unspecified)	·	?	-9%	·	14%	0
Cc1cccc(S(=O)(=O)NCCc2cn3ccccc3n2)c1	2%	6%	-5%	12%	i	0
CN1CC(c2ccccc2)C2(SC(=S)N(Cc3ccco3)C2=O)C12C(=O)Nc1ccccc12 (stereo unspecified)	-13%	?	·	7.1µM*	·	-101*
O=C1COc2ccc(C(=O)COC(=O)c3ccco3)cc2N1	-28%	6%	-11%	9%	-22%	-31
Cc1ccc(/C=C/C(=O)N2CC(=O)Nc3ccccc32)o1	8.9µM*	-8%	-4%	4%	0%	-13
CCOC(=O)C1CCCN(S(=O)(=O)c2ccc(S(=O)(=O)N3CCCC3)cc2)C1 (stereo unspecified)	0%	?	·	1.4µM*	·	10
COc1ccccc1NC(=S)N(Cc1ccco1)Cc1cc2cc(C)ccc2[nH]c1=O	-5%	-3%	?	?	?	-61*
C/C=C\C(=O)Nc1cccc(C2=NOC3(C2)C[C@@H](C(N)=O)N(C(=O)CCCCC)C3)c1 (stereo partly specified)	0%	-21%	-12%	-3%	-13%	33
COc1ccccc1NC(=O)Nc1nc(CC(=O)NCc2c(F)cccc2F)cs1	-1%	-9%	-19%	?	-5%	-1
O=C(Nc1cccc(C(F)(F)F)c1)C1CCN(S(=O)(=O)c2cccs2)CC1	-1%	0%	-12%	·	-7%	?
COc1ccc(-c2cc(C(=O)Nc3cccc(O)c3)no2)cc1	-6%	20µM*	·	-25%	·	-11
COc1ccccc1CNC(=O)c1cc2c(s1)CS(=O)(=O)C2	-29%	-4%	-8%	-6%	-15%	-21
O=C(NC(=S)NCc1ccco1)c1ccc([N+](=O)[O-])cc1	·	53%	-15%	2%	-19%	12
O=C(NCc1cccs1)C(=O)c1cn(CC(=O)N2CCOCC2)c2ccccc12	10%	8%	-7%	1%	i	-96*

High-throughput results as filed in PubChem.
